High-throughput results as filed in PubChem BioAssay.
MEX-5 binding = MEX-5 zinc finger RNA-binding disruptors – biochemical, C. elegans, fluorescence polarization, MLPCN library, primary screen; Zinc finger protein mex-5 (Caenorhabditis elegans), Q9XUB2; MEX-5/FITC-TCR2 RNA binding; hits give low values; activity score (negative = inhibition of binding), % at 10 µM; 300,000 compounds, 0.38% hits;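 active means inhibition past about -25% in most replicates, and total fluorescence under double the plate's negative control median, limit read from the data; inconclusive means replicates evenly split on the limit, or fluorescence at least double controls; inactive means too little inhibition in most replicates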;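 further: 0% = DMSO and -100% = 5 µM competing unlabeled TCR2 RNA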
Target sequence (Q9XUB2 whole entry, looked up): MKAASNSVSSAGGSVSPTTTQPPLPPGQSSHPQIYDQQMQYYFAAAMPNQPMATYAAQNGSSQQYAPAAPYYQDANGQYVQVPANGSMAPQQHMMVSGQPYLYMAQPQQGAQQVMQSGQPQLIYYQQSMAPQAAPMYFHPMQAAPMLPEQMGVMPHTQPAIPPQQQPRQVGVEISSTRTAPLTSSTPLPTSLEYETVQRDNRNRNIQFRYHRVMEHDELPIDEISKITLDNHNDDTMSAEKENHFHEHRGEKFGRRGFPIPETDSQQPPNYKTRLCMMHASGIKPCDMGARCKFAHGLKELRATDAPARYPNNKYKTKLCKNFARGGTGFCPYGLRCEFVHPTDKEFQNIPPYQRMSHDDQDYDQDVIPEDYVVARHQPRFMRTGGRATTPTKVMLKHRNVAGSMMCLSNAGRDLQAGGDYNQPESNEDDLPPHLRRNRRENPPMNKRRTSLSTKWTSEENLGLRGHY
BCLXL inh = inhibitors of human Bcl-xL, primary screen, biochemical, fluorescence polarization, HTS; inhibition, % at 10.9 µM; AID 2129, 2009; 320,000 compounds, 0.7% hits; GST-Bcl-xL / FITC-Bim BH3 peptide fluorescence polarization;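 active means inhibition above the mean of all tested compounds plus 3 SD, cutoff set per campaign, cut at about 30% in these data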;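 further: 0% = DMSO wells and 100% = unlabeled Bim-BH3 peptide competitor; inhibitors lower millipolarization by displacing the labeled peptide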
Target sequence (Q07817 whole entry, looked up): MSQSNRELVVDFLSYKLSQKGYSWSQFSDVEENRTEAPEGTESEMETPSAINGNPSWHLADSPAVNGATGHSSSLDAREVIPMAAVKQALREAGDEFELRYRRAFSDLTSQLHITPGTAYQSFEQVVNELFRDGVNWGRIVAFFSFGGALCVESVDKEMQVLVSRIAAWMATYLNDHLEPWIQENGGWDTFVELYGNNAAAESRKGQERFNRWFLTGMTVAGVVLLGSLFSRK
GLD-1 RNA inh = GLD-1/TGE RNA complex disruptors, primary screen, biochemical, fluorescence polarization | purified GLD-1 + fluorescein TGE RNA | inhibition, % at 5.96 µM | 320,000 compounds, 0.44% hits;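 active means percent inhibition above a per-plate cutoff, the plate mean of test compounds plus 3 SD, cut at about 30% in these data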;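 further: 0% = DMSO wells with GLD-1 and probe and 100% = wells lacking GLD-1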
eLon inh = inhibitors of E. coli Lon protease, primary screen, biochemical, fluorescence polarization. P0A9M0. purified E. coli Lon protease. inhibition, % at 7.94 µM. 360,000 compounds, 0.42% hits. AID 602123, 2011; in the data active means inhibition above about 13%, passing the limit was not always enough;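 further: 0% = enzyme with probe and DMSO and 100% = no enzyme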
MCL1-BIM inh = inhibitors of MCL1 binding to BIM-BH3, primary screen, biochemical, fluorescence polarization. Induced myeloid leukemia cell differentiation protein Mcl-1 (Homo sapiens), Q07820. GST-MCL1 / FITC-Bim-BH3 fluorescence polarization. inhibition, % at 10.9 µM. 320,000 compounds, 0.68% hits. AID 2057, 2009;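 active means inhibition above the mean inhibition of all tested compounds plus 3 SD, set per campaign, cut at about 40% in these data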;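 further: 0% = DMSO wells and 100% = unlabeled Bim-BH3 peptide control; higher means more loss of mP so more displacement of Bim peptide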
* hit, by the source's call; u = inconclusive; x = not tested or not shown. An excerpt weighted towards active compounds, which were near 1.4% of everything screened.

SMILES | MEX-5 binding | BCLXL inh | GLD-1 RNA inh | eLon inh | MCL1-BIM inh
CN(C)Cc1csc(NC(=O)Nc2ccccc2-c2ccccc2)n1 | x | x | x | -15.4 | x
Cc1cc(CN2CCCC(N3CCc4ccccc4C3)C2)cc(C)c1O (configuration not stated) | 1.8 | 6.0 | 8.0 | -12.6 | 18.3
COCCN(CCOC)Cc1cc(=O)oc2ccc3ccccc3c12 | x | x | x | -10.0 | x
CC(C)C1Cc2c(sc(NC(=S)NC(=O)c3ccccc3)c2C#N)CO1 (configuration not stated) | -2.0 | 2.5 | -1.5 | -9.2 | 0.3
CCN1CCN(c2nc3c(C)cccn3c(=O)c2/C=C(\C#N)S(=O)(=O)c2ccc(C)cc2)CC1 | -7.3 | 51.5* | 18.4 | -9.6 | 48.0*
COc1ccccc1C(=O)C1CCCN(C(=O)c2cccnc2SC)C1 (configuration not stated) | -40.6* | -1.2 | 3.5 | -4.1 | -0.8
O=C(NCCc1ccc(F)cc1)c1cccc2c1C(=O)c1ccc(N3CCC(Cc4ccccc4)CC3)cc1S2(=O)=O | x | x | 144.7* | 29.5* | x
Oc1c(Br)cc(/C=N/n2c(-c3ccccc3)n[nH]c2=S)c(Br)c1O | -52.0* | 60.2* | 8.4 | x | 108.1*
CCOc1cccc(C2C(C(=O)c3ccc(C)o3)=C(O)C(=O)N2c2nnc(C)s2)c1 (configuration not stated) | x | x | x | -2.9 | x
Cc1[nH]n(C)c(=O)c1C(=O)c1c(-c2ccccc2Cl)noc1C | -0.9 | 3.3 | 1.4 | 11.4 | -0.8
CCCCCN(C(=O)CCC(=O)OCC(=O)N(CC)C1CCCCC1)c1c(N)n(CCCC)c(=O)[nH]c1=O | -0.7 | 1.4 | -5.8 | 5.7 | -2.1
Cc1ccc2occ(CN3CCN(c4ccccc4)CC3)c(=O)c2c1 | -1.4 | 36.2* | -0.5 | -5.7 | 0.2
CCS(=O)(=O)Nc1ccc2c(c1)OCO2 | -1.3 | 41.2* | 27.0 | -1.5 | 35.9
CC1(C)CC(=O)c2cnc(NCC3CCCO3)nc2C1 (configuration not stated) | -4.5 | 0.6 | 7.7 | -2.1 | -0.3
C[n+]1cccc(C2C(C#N)=C(N)Oc3c2ccc2ccccc32)c1 (configuration not stated) | -9.2 | 38.8* | 5.0 | 8.0 | 30.2
CC(/C=N/NC(=O)Cn1cnc2c1c(=O)n(C)c(=O)n2C)=C\c1ccccc1 | -0.7 | -1.9 | 4.5 | 1.5 | -7.5
O=C(NCc1cccc(C(F)(F)F)c1)c1cccc2c1C(=O)c1ccc(N3CCC(Cc4ccccc4)CC3)cc1S2(=O)=O | x | x | 128.0* | -132.4 | x
Cc1ccc(-c2ccc(=O)n(CCC(=O)NCCN3CCCCC3C)n2)cc1 (configuration not stated) | 1.1 | 13.2 | -2.4 | 5.1 | 9.9
COC(=O)c1ccccc1NC1=C/C(=N\S(=O)(=O)c2ccc(C(=O)O)cc2)c2ccccc2C1=O | -4.2 | 40.0* | 14.6 | -7.2 | 45.2*
Cc1cccn2c(=O)c(C=C(C#N)C#N)c(N3CCN(c4cccc(Cl)c4)CC3)nc12 | -1.4 | 39.5* | 19.8 | 3.4 | 42.5*
CCNc1nn2ccccc2c1/C=C(\C#N)C(=O)OCC | -63.3* | 4.2 | 13.7 | 4.1 | -0.7
Cc1ccc(OCCNC(=O)c2ccc3ccccc3n2)cc1 | 0.0 | 6.5 | 12.4 | 0.1 | 5.1
CCOC(=O)COn1c(=O)c(-c2cc3ccccc3o2)[n+]([O-])c2ccccc21 | -36.9* | 18.0 | 16.3 | 8.4 | 7.2
COc1cc(/C=C2/N=C(c3ccccc3)OC2=O)c(F)cc1OCc1ccccc1 | -60.1* | 6.1 | -0.9 | 2.7 | 29.9
O=c1oc(-c2ccco2)nc2ccccc12 | -0.2 | 4.8 | 8.5 | -12.4 | 2.9
SMILES | MEX-5 binding | BCLXL inh | GLD-1 RNA inh | eLon inh | MCL1-BIM inh
O=C(c1ccccc1)c1ccc2nc(-c3ccco3)c(-c3ccco3)nc2c1 | 1.0 | 31.5* | -0.5 | -5.8 | 38.4
CC1CCCC(C)N1C(=O)COC(=O)c1cc(S(=O)(=O)N2CCOCC2)ccc1Cl (configuration not stated) | -1.5 | 3.4 | -3.2 | -3.6 | -5.2
CCOc1cc(N2CCOCC2)c(OCC)cc1NC(=O)C(C)C | -0.4 | -0.8 | -6.2 | -2.9 | -5.2
O=C1C(=O)N(O)C2CCCCC2N1O (configuration not stated) | -2.2 | 2.4 | -1.1 | 8.3 | 2.6
CCCCC1=CC2=CC(=O)C(C)(OC(=O)CC)C(=O)C2=CN1c1cccc(C#N)c1 (configuration not stated) | -5.8 | 30.9* | 39.9* | -17.4 | 31.6
Cc1ccc(-c2ccc(=O)n(CC(=O)NCCN3CCCCC3C)n2)cc1 (configuration not stated) | -1.4 | 34.3* | 12.3 | 0.2 | 40.9*
O=C(O)c1cc(-c2ccc(/C=c3\sc4nc5ccc(Br)cc5n4c3=O)o2)ccc1Cl | -28.8* | -26.8 | -52.1 | x | -8.3
Cc1c(NS(=O)(=O)c2cc(C(=O)NCc3cccc(Cl)c3)ccc2Cl)c(=O)n(-c2ccccc2)n1C | x | x | x | 1.1 | x
CCC(=O)OC1(C)C(=O)C=C2C=C(c3ccc(C#N)cc3)OC=C2C1=O (configuration not stated) | -3.6 | 18.8 | 14.1 | -8.1 | 30.8
COC(=O)c1scc2c(=O)cc(C(F)(F)F)[nH]c12 | -14.8 | 35.2* | 29.5 | 22.4 | 39.5
NC(=O)[C@@H]1CCCN1Cc1c(C(=O)N2CCN(C3CCCCC3)CC2)nc2ccccn12 | -2.6 | 25.2 | 12.9 | -2.7 | 19.8
CN(C)c1ccc(/C=C/c2cc[n+](C)cc2)cc1 | 27.1 | 9.4 | 94.6* | -84.4 | -5.4
O=C(O)c1ccc2c(c1)NC(=O)C(N1CCCC1)S2 (configuration not stated) | -12.4 | 31.8* | 25.7 | -9.8 | 40.6*
N#CC(C(=O)NCc1ccccc1)c1nc2ccccc2nc1N1CCCC1 (configuration not stated) | -96.7* | 4.6 | -11.1 | -7.2 | 8.2
C(=N\NC1=Nc2cccc3cccc1c23)/c1ccccc1 | -10.8 | -2.1 | 32.5* | -65.1 | -20.0
Oc1oc(-c2ccccc2)nc1/C=N/c1nccs1 | -9.2 | 7.6 | 2.2 | -9.2 | 2.2
CC(=O)c1cc2c(O)c(O)ccc2o1 | -0.2 | 33.5* | 10.2 | 10.2 | 23.6
CCOC(=O)C(C)Sc1nnc(Cc2cc(=O)[nH]c(=O)[nH]2)n1-c1ccc(OCC)cc1 (configuration not stated) | x | 0.0 | 5.0 | -3.2 | -6.5
COc1ccc(C(=O)c2c(N)sc3c2CCN(C)C3)cc1 | -19.9 | 32.9* | -2.3 | -40.6 | 31.9
COc1cccc(-c2cc(C(F)(F)F)c3c(N)c(C#N)sc3n2)c1 | -3.7 | 27.5 | -1.7 | x | 46.3*
CCOC(=O)N1CCN(C(=O)CSc2ccc3nnc(-c4ccccn4)n3n2)CC1 | -1.9 | 4.6 | 7.0 | 1.0 | 4.0
CCCCN(CCCC)CCNC(=O)c1cn(C)c2ccc(S(=O)(=O)N3CCCC3)cc2c1=O | 2.1 | 2.1 | -2.5 | -5.4 | -0.3
Cc1ccsc1/C=C/C1=Cc2c(sc(NC(=O)CSc3n[nH]c(N)n3)c2C#N)C(C)(C)C1 | 1.4 | 24.5 | 73.0* | -14.9 | 11.1
